# Experimental data reported in PubChem BioAssay (Tox21).
# A number with no mark means an inactive call. Records with an inconclusive call do not appear. Entries that show only a call come without a potency. Active and inactive are the calls of the source. Unless noted, the call rests on the fitted dose curve; in most records, active means well fitted curve in the direction sought with a large enough effect in the repeat runs; inconclusive means weak or mixed curves; inactive means no such curve, though single readings can be large; an effect the other way counts as inactive or inconclusive.
# Experiments:
# [1] = qHTS assay to identify small molecule agonists of the hypoxia (HIF-1) signaling pathway (AID 1224846; active means well fitted activation curve with a large enough effect in the signal ratio in the repeat runs, not every such curve was filed as active; the % refers to the signal ratio)
# Outline: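 In ME-180 cells bearing an HRE-bla construct, 17 h treatment with DMSO-dissolved compounds at 37C was followed by CCF4-AM loading to quantify reporter induction.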
# [2] = qHTS assay to identify small molecule agonists of H2AX - cell viability counter screen (AID 1224847; calls by dose curve; further: nearly all actives have a fitted effect of over 30% in size; further: potency means the concentration at half of the fitted maximal effect;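 on activity change, negative = cytotoxicity: wild-type CHO-K1 cells; top concentration of the series differs between compounds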)
# Outline: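 CHO-K1 cells plated overnight at 37C, then exposed 3 h at 37C to compounds at 15 concentrations (0.76% DMSO final). Viability by CellTiter-Glo luminescence after 30 min at room temperature.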
# [3] = qHTS assay to identify small molecule antagonists of the estrogen related receptor (ERR) signaling pathway from Tox21 library (AID 1224848); further: nearly all actives have a fitted effect of over 50% in size; further: potency means the concentration at half of the fitted maximal effect
# Outline: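 Quantitative high-throughput format: ERR reporter cells (2,000/well) pre-incubated 6 h, treated 18 h at 37 C with compounds in DMSO alongside positive and negative controls, then read by ONE-Glo luminescence.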
# [4] = qHTS RealTime-Glo MT Cell Viability Assay in HepG2 cells - 24 hour (AID 1224867); further: nearly all actives have a fitted effect of over 50% in size; further: potency means the concentration at half of the fitted maximal effect
# Outline: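 HepG2 suspension premixed with RealTime-Glo reagents is plated at 600 cells per well and left 5 h at 37 C/5% CO2. Compounds in DMSO then go in, and bioluminescence reflecting viable cell number is recorded over 40 h.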
# [5] = qHTS RealTime-Glo MT Cell Viability Assay in HEK293 cells - 32 hour (AID 1224868); further: nearly all actives have a fitted effect of over 50% in size; further: potency means the concentration at half of the fitted maximal effect; on activity change, negative = cytotoxic: top concentration of the series differs between compounds
# Outline: (§1)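 Reads taken at 0, 8, 16, 24, 32 and 40 h from the same wells. HEK293 cells (600/well) carried RealTime-Glo reagents from seeding, with compound added after a 5 h settle at 37 C.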
# [6] = qHTS RealTime-Glo MT Cell Viability Assay in HepG2 cells - 40 hour (AID 1224870); further: nearly all actives have a fitted effect of over 50% in size; further: potency means the concentration at half of the fitted maximal effect
# Outline: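 HepG2 cells (600/well) mixed with RealTime-Glo MT reagent, settled 5 h at 37 C/5% CO2 before compound addition. Nonlytic NanoLuc luminescence from viable-cell prosubstrate reduction read repeatedly during 40 h treatment at 37 C.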
# [7] = qHTS RealTime-Glo MT Cell Viability Assay in HEK293 cells - 16 hour (AID 1224872); further: nearly all actives have a fitted effect of over 50% in size; further: potency means the concentration at half of the fitted maximal effect; on activity change, negative = cytotoxicity: top concentration of the series differs between compounds
# Outline: as §1
# [8] = qHTS assay to identify small molecule agonists of the estrogen related receptor (ERR) signaling pathway from Tox21 library (AID 1224849; calls by dose curve; further: nearly all actives have a fitted effect of over 15% in size); details: ERR reporter cell line, ONE-Glo luciferase, 18 h; at 92.4 µM (top of the series) unless noted
# Outline: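 Reporter cells (ERR, NTP source) treated with Tox21 10K compounds 18 h, 37 C. Readout: ONE-Glo luminescence, 30 min RT.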
# [9] = A CellTox Green Cytotoxicity Assay to monitor cytotoxicity in HEK293 cells - 0 hour (AID 1224869); further: nearly all actives have a fitted effect of over 50% in size
# Outline: (§2)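 Homogeneous no-lysis format: HEK293 cell suspension mixed with CellTox Green reagent, seeded, incubated 5 h at 37 C/5% CO2, then dosed by pintool with compound in DMSO.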
# [10] = A CellTox Green Cytotoxicity Assay to monitor cytotoxicity in HEK293 cells - 40 hour (AID 1224871); further: nearly all actives have a fitted effect of over 45% in size; further: potency means the concentration at half of the fitted maximal effect
# Outline: as §2
structure (smiles),measurement,setting,value
Cc1cncc(C)c1,outcome,[1],inactive
same,Potency,[2],inactive
same,Potency,[3],inactive
same,Potency,[4],inactive
same,Potency,[5],inactive
same,Potency,[6],inactive
same,Potency,[7],inactive
COc1ccccc1OCCNCC(O)COc1cccc2[nH]c3ccccc3c12 (centres undefined),outcome,[1],inactive
same,Potency,[2],49.2 µM (active)
same,Potency,[3],26.6 µM (active)
same,"activity change, positive = activation",[8],-52.7% [at 42.5 µM]
same,Potency,[4],21.3 µM (active)
same,Potency,[5],16.9 µM (active)
same,Potency,[9],inactive
same,Potency,[6],23.9 µM (active)
same,Potency,[7],16.9 µM (active)
CCCCCCCC(=O)OCC,outcome,[1],inactive
same,Potency,[2],inactive
same,Potency,[3],inactive
same,"activity change, positive = activation",[8],0.783%
same,Potency,[5],inactive
same,Potency,[9],inactive
same,Potency,[10],inactive
same,Potency,[7],inactive
O=S(O)O,activation,[1],-0.609% [at 15.8 µM]
same,"activity change, negative = cytotoxicity",[2],3.26% [at 31.6 µM]
same,"activity change, negative = cytotoxicity",[4],3.99% [at 15.8 µM]
same,"activity change, negative = cytotoxic",[5],13.4% [at 15.8 µM]
same,cytotoxicity,[9],-3.65% [at 15.8 µM]
same,"activity change, negative = cytotoxic",[6],-0.0421% [at 15.8 µM]
same,cytotoxicity increase,[10],-2.31% [at 15.8 µM]
same,"activity change, negative = cytotoxicity",[7],5.35% [at 15.8 µM]
Cc1cn[nH]c1,outcome,[1],inactive
same,Potency,[2],inactive
same,Potency,[4],inactive
same,Potency,[5],inactive
same,Potency,[9],inactive
same,Potency,[6],inactive
same,Potency,[10],inactive
same,Potency,[7],inactive
CC1=C(/C=C/C(C)=C/C=C/C(C)=C\C=O)C(C)(C)CCC1,outcome,[1],inactive
same,Potency,[2],107 µM (active)
same,Potency,[4],inactive
same,Potency,[5],46.4 µM (active)
same,Potency,[9],inactive
same,Potency,[6],inactive
Cc1ccc2ccc3cccc4ccc1c2c34,outcome,[1],inactive
same,Potency,[2],inactive
same,"activity change, positive = activation",[8],-32.5%
same,Potency,[4],inactive
same,Potency,[9],inactive
same,Potency,[6],inactive
same,Potency,[7],inactive
CCCCN(C)C,outcome,[1],inactive
same,Potency,[2],inactive
same,Potency,[4],inactive
same,Potency,[5],inactive
same,Potency,[9],inactive
same,Potency,[6],inactive
same,Potency,[10],inactive
same,Potency,[7],inactive
COc1cccc(OC)c1O,outcome,[1],inactive
same,Potency,[2],inactive
same,Potency,[4],inactive
same,Potency,[5],inactive
same,Potency,[9],inactive
same,Potency,[6],inactive
same,Potency,[10],inactive
same,Potency,[7],inactive
CCc1ccc(O)c(C(C)(C)C)c1,outcome,[1],inactive
same,Potency,[2],101 µM (active)
same,Potency,[4],inactive
same,Potency,[5],inactive
same,Potency,[9],inactive
same,Potency,[6],inactive
same,Potency,[10],38.9 µM (active)
same,Potency,[7],inactive
SCCCCCCCCS,outcome,[1],inactive
same,Potency,[2],inactive
same,Potency,[4],inactive
same,Potency,[5],inactive
same,Potency,[9],inactive
same,Potency,[6],inactive
same,Potency,[10],inactive
same,Potency,[7],inactive
Cc1c(C(=O)O)cccc1[N+](=O)[O-],outcome,[1],inactive
same,Potency,[2],inactive
same,Potency,[4],inactive
same,Potency,[5],inactive
same,Potency,[9],inactive
same,Potency,[6],inactive
same,Potency,[10],inactive
same,Potency,[7],inactive
C[Si](C)O[Si](C)C,outcome,[1],inactive
same,Potency,[2],inactive
same,Potency,[4],inactive
same,Potency,[5],inactive
same,Potency,[9],inactive
same,Potency,[6],inactive
same,Potency,[10],inactive
same,Potency,[7],inactive
O=C=NCc1cccc(CN=C=O)c1,activation,[1],-0.762% [at 15.8 µM]
same,"activity change, negative = cytotoxicity",[2],1.36% [at 31.6 µM]
same,"activity change, negative = cytotoxicity",[4],1.03% [at 15.8 µM]
same,"activity change, negative = cytotoxic",[5],6.09% [at 15.8 µM]
same,cytotoxicity,[9],-8.38% [at 15.8 µM]
same,"activity change, negative = cytotoxic",[6],0.58% [at 15.8 µM]
same,cytotoxicity increase,[10],-14.1% [at 15.8 µM]
same,"activity change, negative = cytotoxicity",[7],2.12% [at 15.8 µM]
